Active and inactive are the calls of the source.

Experiment [1] deals with PRMT1 (protein arginine N-methyltransferase 1). The experiment in a line: PRMT1 binders on small-molecule microarrays, primary screen, biochemical, small-molecule microarray, 635 nm fluorescence (AID 1088).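 Note: binding of Prmt1 protein to compounds spotted on small-molecule microarray slides.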 The note with it: small-molecule microarray binding, higher = more signal.
Experiment [2] can be described thus: yeast growth modulation, basal conditions, primary screen, YJM789 clinical isolate, OD600, 24 h (AID 1089).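 Note: growth of clinical yeast isolate S. cerevisiae YJM 789 seeded 1000 cells per well; test concentration not given here.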 Particulars: S. cerevisiae YJM789 growth, higher = more signal, called active from +8 up or from −8 down.
Experiment [3] is described as follows: fission yeast growth modulation, primary screen, strain 972, OD600, 24 h, no modulator (AID 1090).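 Note: basal condition with compound alone and no growth modifier present; test concentration not given here.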 Particulars: S. pombe 972 growth, higher = more signal, called active from +8 up or from −8 down.
Experiment [4] in a line: S. cerevisiae growth modulation with rapamycin, primary screen, strain BY4716, OD600, 96 h (AID 1091). Note: test concentration not given here. The note with it: higher = more signal, called active from +8 up or from −8 down.
The target of experiment [5] is Torsin-1A-interacting protein 2 (Homo sapiens) (UniProt Q8NFQ8). Description: LULL1 binders on small-molecule microarray, primary screen, cell lysate, human LULL1 lysate, 635/667 nm fluorescence (AID 1092).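 Note: probe is lysate of COS7 cells overexpressing human LULL1; score merges per-feature 667 nm fluorescence with signal-to-noise.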 The note with it: hLULL1 lysate binding, 635 nm fluorescence, higher = more signal.
Chain of Torsin-1A-interacting protein 2 (Homo sapiens) (Q8NFQ8 whole entry, looked up): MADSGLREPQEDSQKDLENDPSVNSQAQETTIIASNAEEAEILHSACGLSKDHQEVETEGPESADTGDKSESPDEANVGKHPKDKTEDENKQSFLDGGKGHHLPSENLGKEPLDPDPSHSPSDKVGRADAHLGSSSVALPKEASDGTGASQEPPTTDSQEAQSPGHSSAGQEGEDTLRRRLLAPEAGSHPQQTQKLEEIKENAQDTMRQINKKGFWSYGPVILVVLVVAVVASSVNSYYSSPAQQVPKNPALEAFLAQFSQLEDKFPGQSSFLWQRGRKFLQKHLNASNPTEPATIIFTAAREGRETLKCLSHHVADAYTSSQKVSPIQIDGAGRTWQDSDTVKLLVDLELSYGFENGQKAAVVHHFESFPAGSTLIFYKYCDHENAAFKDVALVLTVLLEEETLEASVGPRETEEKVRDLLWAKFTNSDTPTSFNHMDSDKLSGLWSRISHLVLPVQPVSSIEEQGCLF
A short description of experiment [6]: E. coli growth modulation, two-sided OD650, primary screen, E. coli filamentation project, strain DRC41, 24 h (AID 1093).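 Note: MC1000 strain lacking acrAB efflux and sulA so SOS filamentation is blocked; test concentration not given here.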 Particulars: OD650, 24 h, higher = more signal, called active from +8 up or from −8 down.
Experiment [7] in a line: small-molecule microarray binders of probe aLefty2, primary screen, biochemical, biotinylated probe, 635/667 nm fluorescence (AID 1094).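 Note: score merges spot fluorescence near 667 nm with spot signal-to-noise ratio.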 The note with it: higher = more signal.
Experiment [8] relates to Noggin (protein binding on small-molecule microarray). Description: Noggin binders on small-molecule microarray, primary screen, biochemical, 635/667 nm fluorescence (AID 1095).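 Note: score merges 667 nm feature fluorescence with signal to noise over triplicate slides.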 The note with it: 635 nm fluorescence, higher = more signal.
Experiment [9] concerns the target Neurogenic locus notch homolog protein 3 (Homo sapiens) (UniProt Q9UM47). Description: NOTCH3 binders on small-molecule microarray, primary screen, biochemical, 635/667 nm fluorescence (AID 1096). The note with it: NOTCH3 binding, 635 nm fluorescence, higher = more signal.
A short description of experiment [10]: small-molecule microarray binders of probe aEGFR, primary screen, biochemical, biotinylated probe, 635/667 nm fluorescence (AID 1097).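 Note: probe is a biotinylated anti-EGFR antibody binding compounds printed on slides; score combines fluorescence near 667 nm and signal to noise of each spot.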 Particulars: higher = more signal.

Chain of Neurogenic locus notch homolog protein 3 (Homo sapiens) (Q9UM47 whole entry, looked up): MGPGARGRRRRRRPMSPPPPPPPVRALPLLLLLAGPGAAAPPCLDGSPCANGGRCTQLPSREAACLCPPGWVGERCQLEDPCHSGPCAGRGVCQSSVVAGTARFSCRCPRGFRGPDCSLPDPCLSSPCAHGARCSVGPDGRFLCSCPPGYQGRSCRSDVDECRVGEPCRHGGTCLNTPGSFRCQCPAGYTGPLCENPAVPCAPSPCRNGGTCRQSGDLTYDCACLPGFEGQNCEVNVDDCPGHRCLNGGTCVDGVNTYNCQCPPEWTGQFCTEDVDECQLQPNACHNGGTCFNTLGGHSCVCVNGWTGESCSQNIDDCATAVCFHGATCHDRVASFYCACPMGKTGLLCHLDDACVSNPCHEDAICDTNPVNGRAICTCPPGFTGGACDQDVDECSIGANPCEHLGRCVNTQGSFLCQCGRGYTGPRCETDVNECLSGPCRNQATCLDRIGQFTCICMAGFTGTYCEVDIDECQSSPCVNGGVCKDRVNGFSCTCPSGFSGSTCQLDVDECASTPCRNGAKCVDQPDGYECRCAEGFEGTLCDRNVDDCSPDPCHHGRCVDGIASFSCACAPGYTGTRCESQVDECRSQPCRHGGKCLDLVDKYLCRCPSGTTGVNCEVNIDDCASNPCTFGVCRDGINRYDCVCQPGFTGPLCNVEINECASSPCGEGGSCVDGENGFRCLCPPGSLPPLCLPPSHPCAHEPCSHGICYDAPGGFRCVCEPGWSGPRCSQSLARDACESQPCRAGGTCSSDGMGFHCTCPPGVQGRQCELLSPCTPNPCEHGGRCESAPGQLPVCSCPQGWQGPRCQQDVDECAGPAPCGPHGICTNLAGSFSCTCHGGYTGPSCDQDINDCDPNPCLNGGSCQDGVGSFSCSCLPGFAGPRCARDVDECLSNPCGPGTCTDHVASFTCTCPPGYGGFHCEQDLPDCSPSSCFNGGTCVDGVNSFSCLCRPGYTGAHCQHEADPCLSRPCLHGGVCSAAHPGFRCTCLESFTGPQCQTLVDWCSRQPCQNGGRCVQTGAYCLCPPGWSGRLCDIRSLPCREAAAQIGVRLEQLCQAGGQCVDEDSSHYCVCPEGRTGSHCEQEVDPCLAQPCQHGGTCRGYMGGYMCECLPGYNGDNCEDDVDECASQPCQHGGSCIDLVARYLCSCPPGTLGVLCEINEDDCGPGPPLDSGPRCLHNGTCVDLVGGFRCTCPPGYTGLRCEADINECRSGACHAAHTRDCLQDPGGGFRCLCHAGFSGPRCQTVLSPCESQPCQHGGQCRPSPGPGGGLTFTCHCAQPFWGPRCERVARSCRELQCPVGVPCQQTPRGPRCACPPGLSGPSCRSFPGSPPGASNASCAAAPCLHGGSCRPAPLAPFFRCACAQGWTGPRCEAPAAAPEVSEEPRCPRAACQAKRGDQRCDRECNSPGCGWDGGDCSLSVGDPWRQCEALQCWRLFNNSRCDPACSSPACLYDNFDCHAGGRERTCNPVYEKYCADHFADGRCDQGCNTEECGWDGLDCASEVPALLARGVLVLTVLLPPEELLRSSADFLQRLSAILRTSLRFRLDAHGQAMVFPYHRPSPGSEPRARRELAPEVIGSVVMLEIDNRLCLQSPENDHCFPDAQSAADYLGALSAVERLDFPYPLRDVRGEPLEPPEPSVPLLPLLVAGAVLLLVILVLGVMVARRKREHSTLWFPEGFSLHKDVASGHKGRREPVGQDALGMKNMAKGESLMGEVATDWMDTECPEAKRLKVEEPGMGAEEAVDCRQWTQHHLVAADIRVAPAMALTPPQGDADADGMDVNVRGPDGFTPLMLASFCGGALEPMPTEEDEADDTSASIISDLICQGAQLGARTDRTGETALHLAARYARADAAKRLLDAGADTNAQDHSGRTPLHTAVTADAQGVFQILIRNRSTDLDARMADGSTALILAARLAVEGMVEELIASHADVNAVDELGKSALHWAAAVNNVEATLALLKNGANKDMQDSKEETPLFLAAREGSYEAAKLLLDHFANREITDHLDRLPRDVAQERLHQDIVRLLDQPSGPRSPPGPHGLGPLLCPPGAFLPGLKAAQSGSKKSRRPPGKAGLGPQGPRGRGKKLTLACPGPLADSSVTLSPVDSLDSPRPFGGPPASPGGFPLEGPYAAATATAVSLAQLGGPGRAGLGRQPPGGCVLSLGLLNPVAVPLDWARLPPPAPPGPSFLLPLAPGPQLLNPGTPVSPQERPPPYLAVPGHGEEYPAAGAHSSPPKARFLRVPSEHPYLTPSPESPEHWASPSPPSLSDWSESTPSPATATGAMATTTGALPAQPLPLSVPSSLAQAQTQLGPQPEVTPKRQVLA

For `C=C(CCCC)/C(=C/C[C@H](OC(C)=O)c1ccc(OCCO)cc1)c1cnc2ccccc2c1`, the composite z-score is 1.53 in [1]; 1.92 in [5]; -0.138 in experiment [7]; 1.04 in [8]; 0.727 in [9]; -0.0824 in experiment [10]. Further, the z-score is -1.1 (inactive) in experiment [2], -1.83 (inactive) in experiment [3], -0.434 (inactive) in [4] and 1 (inactive) in experiment [6].
Turning to `C=C(CCCC)/C(=C/C[C@@H](OC(C)=O)c1cccc(OCCO)c1)c1cnc2ccccc2c1`, the composite z-score is 1.29 in experiment [1]; 0.268 in experiment [5]; -0.194 in [7]; 1.73 in experiment [8]; 0.86 in [9]; -0.0828 in [10]. The z-score was 0.0358 (inactive) in experiment [2], -0.328 (inactive) in [3], 0.142 (inactive) in experiment [4] and 1.24 (inactive) in [6].
As for `CO[C@H]1O[C@H](CO)[C@@H](OC(=O)Nc2ccc(Oc3ccccc3)cc2)[C@H](OC(=O)Nc2ccc3c(c2)OCO3)[C@@H]1OC(=O)Nc1ccc2c(c1)OCO2`, the composite z-score in experiment [1] came to 1.53; in experiment [5] it was 3.04; in [7], 0.237; in [8], 0.866; in experiment [9], 1.07; in experiment [10], 0.367. The z-score in experiment [2] was 2.21 (inactive); in [3], 1.22 (inactive); in experiment [4], 8.57 (active); in [6] it was 1.36 (inactive).
